The text below walks through data of PubChem BioAssay (NCATS).

Inconclusive results are not listed. A call without a number means that no potency is given here. The source made the active and inactive calls. Calls follow the shape of the dose curve; as a rule, active = well fitted curve in the direction sought with a large enough effect; inconclusive = small, poorly fitted or top-dose-only effect, or another doubt; inactive = no such curve, though single readings can be large; an effect the other way counts as inactive or inconclusive.

The first experiment is described as follows: Cytotoxicity counterscreen for NFkB agonists and antagonists (AID 624476).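 Also: cells exposed to compound for 48 hours.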 Also: potency is read from the fitted curve at half-maximal effect. The note with it: NFkB reporter cell line viability counterscreen; series mostly up to 46.1 µM. On the technique in general: Counterscreens check selectivity or assay interference.
Take `Nc1ccc(-c2ccc3ncc4ccc(=O)n(-c5cccc(C(F)(F)F)c5)c4c3c2)cn1`: the Potency is 0.833 µM (active).
On the same count and under the same terms, the figure for `CNC(=O)c1cc(Oc2ccc(NC(=O)Nc3ccc(Cl)c(C(F)(F)F)c3)c(F)c2)ccn1` is 5.26 µM (active); for `O=C1CN2Cc3c(ccc(Cl)c3Cl)N=C2N1` it is “inactive”; for `CCC(=O)N1CCN(c2ccc(-n3c(=O)ccc4cnc5ccc(-c6cnc7ccccc7c6)cc5c43)cc2C(F)(F)F)CC1` it is 13.2 µM (active).
On the same count and under the same terms, the result for `O=C(O)c1ccc(O)c2ncc(N3CCOCC3)cc12` reads “inactive”.
With `O=C1C(CCC(O)c2ccc(F)cc2)C(c2ccc(O)cc2)N1c1ccc(F)cc1` (centres undefined), the Potency result was “inactive”.
The same measure, in the same setting: the entry for `Cc1nn(Cc2ccccc2Cl)c(C)c1CN(C)CC(O)COc1ccc(Cl)cc1` (centres undefined) is “inactive”; for `CCNC(=O)c1noc(-c2cc(C(C)C)c(O)cc2O)c1-c1ccc(CN2CCOCC2)cc1` it is “inactive”; for `COc1c(C)cnc(Cn2cnc3c(Cl)nc(N)nc32)c1C` it is “inactive”.
As for `CCCCn1c(=O)n(Cc2ccccc2F)c(=O)c2[nH]c(Cc3ccc(NC(C)=O)cc3)nc21`, the Potency entry is “inactive”.
Still for that read-out and setting: the result for `CC(C)Oc1cc(Nc2nc(N[C@@H](C)c3ccc(F)cn3)ncc2Cl)[nH]n1` reads 2.96 µM (active).
For the molecule `C[C@@H](O[C@H]1OCCN(Cc2n[nH]c(=O)[nH]2)[C@@H]1c1ccc(F)cc1)c1cc(C(F)(F)F)cc(C(F)(F)F)c1`, the Potency was 29.6 µM (active).
Still for that read-out and setting: the entry for `CC(C)C[C@@H](C(=O)N[C@H](C(=O)OC1CCCC1)c1ccccc1)[C@H](O)C(=O)NO` is “inactive”; for `COc1cc2nccc(Oc3ccc(NC(=O)Nc4cc(C)on4)c(Cl)c3)c2cc1OC` it is “inactive”; for `COc1cccc(OC)c1-c1cc(C(=O)NC2(C(=O)O)C3CC4CC(C3)CC2C4)nn1-c1ccnc2cc(Cl)ccc12` (centres undefined) it is 14.8 µM (active).
Turning to `COc1ccc2c(c1)CC[C@H]1[C@@H]2CC[C@]2(C)[C@@H](NCCCCCCN3C(=O)C=CC3=O)CC[C@H]12`, the Potency entry is “inactive”.
Same read-out and setting: the entry for `COc1cc2c(cc1OC)CC(=O)N(CCCN(C)C[C@H]1Cc3cc(OC)c(OC)cc31)CC2` is “inactive”.

The next experiment in a line: qHTS Assay for Identification of Small Molecule Agonists for NFkB Signaling Pathway. (AID 624478).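 Also: compounds tested together with TNF alpha at its EC50 of 10 pM.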 The note with it: NFkB pathway reporter cell assay, agonist mode, cells co-stimulated with 10 pM TNF alpha; series mostly up to 46.1 µM. A digest of the protocol:
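Read-out: 460/530 nm emission at 405 nm excitation after 2 h LiveBLAzer loading; ME-180 NFkB-bla reporter cells exposed 5 h at 37 C to compounds with 10 pM TNF alpha final.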
For `Nc1ccc(-c2ccc3ncc4ccc(=O)n(-c5cccc(C(F)(F)F)c5)c4c3c2)cn1`, the call was inactive.
On the same count and under the same terms, the result for `CNC(=O)c1cc(Oc2ccc(NC(=O)Nc3ccc(Cl)c(C(F)(F)F)c3)c(F)c2)ccn1` reads “inactive”; that for `O=C1CN2Cc3c(ccc(Cl)c3Cl)N=C2N1`, “inactive”; that for `CCC(=O)N1CCN(c2ccc(-n3c(=O)ccc4cnc5ccc(-c6cnc7ccccc7c6)cc5c43)cc2C(F)(F)F)CC1`, “inactive”.
For the molecule `O=C(O)c1ccc(O)c2ncc(N3CCOCC3)cc12`, the molecule was called inactive.
The same measure, in the same setting: the result for `O=C1C(CCC(O)c2ccc(F)cc2)C(c2ccc(O)cc2)N1c1ccc(F)cc1` (centres undefined) reads “inactive”; that for `Cc1nn(Cc2ccccc2Cl)c(C)c1CN(C)CC(O)COc1ccc(Cl)cc1` (centres undefined), “inactive”; that for `CCNC(=O)c1noc(-c2cc(C(C)C)c(O)cc2O)c1-c1ccc(CN2CCOCC2)cc1`, “inactive”.
Still for that read-out and setting: the result for `COc1c(C)cnc(Cn2cnc3c(Cl)nc(N)nc32)c1C` reads “inactive”; that for `CCCCn1c(=O)n(Cc2ccccc2F)c(=O)c2[nH]c(Cc3ccc(NC(C)=O)cc3)nc21`, “inactive”.
Still for that read-out and setting: the entry for `CC(C)Oc1cc(Nc2nc(N[C@@H](C)c3ccc(F)cn3)ncc2Cl)[nH]n1` is “inactive”; for `C[C@@H](O[C@H]1OCCN(Cc2n[nH]c(=O)[nH]2)[C@@H]1c1ccc(F)cc1)c1cc(C(F)(F)F)cc(C(F)(F)F)c1` it is “inactive”; for `CC(C)C[C@@H](C(=O)N[C@H](C(=O)OC1CCCC1)c1ccccc1)[C@H](O)C(=O)NO` it is “inactive”.
With `COc1cc2nccc(Oc3ccc(NC(=O)Nc4cc(C)on4)c(Cl)c3)c2cc1OC`, the molecule was called inactive.
As for `COc1cccc(OC)c1-c1cc(C(=O)NC2(C(=O)O)C3CC4CC(C3)CC2C4)nn1-c1ccnc2cc(Cl)ccc12` (centres undefined), the outcome was inactive.
On the same count and under the same terms, the result for `COc1ccc2c(c1)CC[C@H]1[C@@H]2CC[C@]2(C)[C@@H](NCCCCCCN3C(=O)C=CC3=O)CC[C@H]12` reads “inactive”.
The same measure, in the same setting: the result for `COc1cc2c(cc1OC)CC(=O)N(CCCN(C)C[C@H]1Cc3cc(OC)c(OC)cc31)CC2` reads “inactive”.
